# Measured values as given in PubChem BioAssay AID1671202 (University of Kansas High Throughput Screening Laboratory, 2021).
# The whole screen tested about 190,000 compounds, of which about 6,900 (3.6%) were called active. This excerpt belongs to a sample that is enriched for actives. Unmarked numbers belong to inactive results. Rule as the data show it: active = inhibition above about 50%; inactive = the rest.
# Target: Huntingtin (Homo sapiens) (UniProt P42858)
# Experiment: mutant huntingtin-calmodulin interaction inhibitors – biochemical, AlphaScreen, primary screen (AID 1671202);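 also: 0% = both proteins with DMSO and 100% = one protein alone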
# Settings: AlphaScreen His-mHTT/GST-CaM binding, luminescence; at 15 µM, active compounds read high
# Sequence of Huntingtin (Homo sapiens) (P42858 whole entry, looked up, stated change not applied): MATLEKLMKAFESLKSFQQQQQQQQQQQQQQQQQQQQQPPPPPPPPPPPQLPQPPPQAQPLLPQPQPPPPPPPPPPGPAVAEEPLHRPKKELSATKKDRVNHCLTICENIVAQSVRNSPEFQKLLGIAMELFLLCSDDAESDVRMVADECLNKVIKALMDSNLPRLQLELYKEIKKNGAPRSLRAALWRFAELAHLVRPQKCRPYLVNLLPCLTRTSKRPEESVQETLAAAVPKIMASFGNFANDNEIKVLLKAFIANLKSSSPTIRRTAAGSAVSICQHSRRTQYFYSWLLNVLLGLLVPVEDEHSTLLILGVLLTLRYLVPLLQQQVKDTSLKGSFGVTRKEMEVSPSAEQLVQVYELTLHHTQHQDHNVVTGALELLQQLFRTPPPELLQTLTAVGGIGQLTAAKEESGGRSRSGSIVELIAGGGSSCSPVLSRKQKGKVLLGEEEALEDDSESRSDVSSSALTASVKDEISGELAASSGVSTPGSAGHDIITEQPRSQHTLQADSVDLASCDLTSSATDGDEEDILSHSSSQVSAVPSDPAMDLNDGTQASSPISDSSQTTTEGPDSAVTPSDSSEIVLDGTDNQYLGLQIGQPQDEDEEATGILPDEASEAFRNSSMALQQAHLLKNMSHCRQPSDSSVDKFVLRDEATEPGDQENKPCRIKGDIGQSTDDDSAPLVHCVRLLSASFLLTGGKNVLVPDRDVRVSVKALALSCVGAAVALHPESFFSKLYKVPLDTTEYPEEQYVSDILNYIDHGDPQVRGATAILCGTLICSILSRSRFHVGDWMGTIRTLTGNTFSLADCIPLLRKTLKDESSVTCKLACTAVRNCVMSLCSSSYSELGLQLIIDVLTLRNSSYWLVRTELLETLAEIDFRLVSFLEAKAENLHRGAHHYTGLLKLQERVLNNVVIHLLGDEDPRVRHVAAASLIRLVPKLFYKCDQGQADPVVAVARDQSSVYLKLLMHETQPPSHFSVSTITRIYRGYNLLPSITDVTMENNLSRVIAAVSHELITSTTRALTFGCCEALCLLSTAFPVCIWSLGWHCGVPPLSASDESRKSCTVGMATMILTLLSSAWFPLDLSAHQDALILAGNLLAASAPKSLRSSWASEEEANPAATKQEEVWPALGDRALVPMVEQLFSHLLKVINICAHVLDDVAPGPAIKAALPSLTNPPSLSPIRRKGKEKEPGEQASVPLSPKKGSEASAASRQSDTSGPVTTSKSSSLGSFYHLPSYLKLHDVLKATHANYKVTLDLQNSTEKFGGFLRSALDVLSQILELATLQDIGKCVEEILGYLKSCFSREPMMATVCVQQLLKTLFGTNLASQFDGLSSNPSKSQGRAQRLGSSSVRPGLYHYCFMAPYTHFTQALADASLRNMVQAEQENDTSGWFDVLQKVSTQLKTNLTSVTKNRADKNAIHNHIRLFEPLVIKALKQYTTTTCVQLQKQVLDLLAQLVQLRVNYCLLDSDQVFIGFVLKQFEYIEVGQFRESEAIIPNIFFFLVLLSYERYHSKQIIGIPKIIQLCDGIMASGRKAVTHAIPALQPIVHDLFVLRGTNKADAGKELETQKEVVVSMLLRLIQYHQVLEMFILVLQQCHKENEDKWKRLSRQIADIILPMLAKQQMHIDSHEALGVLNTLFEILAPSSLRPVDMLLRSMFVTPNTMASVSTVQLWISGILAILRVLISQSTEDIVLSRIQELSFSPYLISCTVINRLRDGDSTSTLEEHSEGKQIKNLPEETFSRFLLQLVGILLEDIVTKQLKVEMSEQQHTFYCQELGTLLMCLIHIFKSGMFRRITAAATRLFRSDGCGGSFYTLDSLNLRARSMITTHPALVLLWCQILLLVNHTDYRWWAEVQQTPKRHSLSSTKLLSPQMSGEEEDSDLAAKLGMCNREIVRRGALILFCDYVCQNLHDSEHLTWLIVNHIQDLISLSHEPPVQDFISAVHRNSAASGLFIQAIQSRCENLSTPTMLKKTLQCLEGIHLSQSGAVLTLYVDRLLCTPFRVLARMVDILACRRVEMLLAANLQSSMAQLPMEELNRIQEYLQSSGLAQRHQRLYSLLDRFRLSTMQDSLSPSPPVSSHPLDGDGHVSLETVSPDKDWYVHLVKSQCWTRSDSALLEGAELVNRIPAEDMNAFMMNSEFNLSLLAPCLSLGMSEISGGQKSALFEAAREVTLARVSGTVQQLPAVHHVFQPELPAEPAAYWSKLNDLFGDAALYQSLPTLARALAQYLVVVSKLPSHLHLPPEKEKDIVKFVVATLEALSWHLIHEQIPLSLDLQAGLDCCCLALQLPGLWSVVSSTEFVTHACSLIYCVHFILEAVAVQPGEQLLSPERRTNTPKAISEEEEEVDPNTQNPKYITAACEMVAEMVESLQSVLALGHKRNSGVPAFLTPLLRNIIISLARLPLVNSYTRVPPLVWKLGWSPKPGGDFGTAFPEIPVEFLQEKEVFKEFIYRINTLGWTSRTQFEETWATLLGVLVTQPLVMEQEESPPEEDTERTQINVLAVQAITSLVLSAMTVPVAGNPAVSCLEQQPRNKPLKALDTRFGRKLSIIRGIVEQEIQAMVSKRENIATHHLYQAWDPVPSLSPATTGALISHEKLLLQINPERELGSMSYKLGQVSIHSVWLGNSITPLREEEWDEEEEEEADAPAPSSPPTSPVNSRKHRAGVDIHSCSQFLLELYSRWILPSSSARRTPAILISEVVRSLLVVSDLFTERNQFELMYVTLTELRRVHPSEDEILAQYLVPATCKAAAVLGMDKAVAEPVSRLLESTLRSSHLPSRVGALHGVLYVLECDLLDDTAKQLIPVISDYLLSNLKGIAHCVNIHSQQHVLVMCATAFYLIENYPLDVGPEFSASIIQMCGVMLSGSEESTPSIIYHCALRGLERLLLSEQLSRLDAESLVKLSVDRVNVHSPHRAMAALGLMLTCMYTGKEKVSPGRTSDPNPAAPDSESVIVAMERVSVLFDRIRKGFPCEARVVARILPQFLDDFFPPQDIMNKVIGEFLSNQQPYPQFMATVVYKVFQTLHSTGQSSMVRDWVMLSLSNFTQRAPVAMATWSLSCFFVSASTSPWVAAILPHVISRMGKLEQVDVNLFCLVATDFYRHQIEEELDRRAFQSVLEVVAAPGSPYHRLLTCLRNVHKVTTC
row,SMILES,inhibition
1,COc1ccc(CC(=O)Nc2ccccc2F)cc1,0.5%
2,O=C(c1ccc(F)cc1)N1CCC(n2nc(-c3ccsc3)ccc2=O)CC1,93.2% (active)
3,O=C(CSc1nnc(NC(=O)c2ccccc2F)s1)Nc1ccc(Br)cc1,1.2%
4,COc1ccc(CC(=O)NC(c2ccccc2)c2ccccc2)cc1OC,53.3% (active)
5,Clc1ccc(Cl)c(-c2ccc(CNC3CC3)o2)c1,-25.6%
6,O=C(Nc1ccc(N2CCN(c3ccccc3)C2=O)nc1)c1ccc(F)cc1,1.4%
7,Cc1c(N=C2C=C(C(C)C)C(=O)C(C(C)C)=C2)c(=O)n(-c2ccccc2)n1C,8%
8,C=CCc1ccc(OCC(=O)NCCC2=CCCCC2)c(OC)c1,-16%
9,CCNc1cc(N2CCCC(CCC(=O)N3CCN(c4ccccn4)CC3)C2)ncn1 (configuration not stated),1.12%
10,COc1ccc(/C=C2\N=C(c3ccc(Cl)c([N+](=O)[O-])c3)OC2=O)cc1OC,7%
11,COc1cc(NS(=O)(=O)c2ccc(Nc3nc(-c4cccnc4)cs3)cc2)nc(OC)n1,25.8%
12,CN(C)c1ncccc1NC(=O)c1ccc(C#N)cc1,4.1%
13,N#Cc1ccc(C(=O)N2CCCC(c3ccnc(Nc4cccc(F)c4)n3)C2)cc1 (configuration not stated),6.41%
14,Cc1ccc(F)cc1NC(=O)Cn1c(=O)nc(N2CCCCC2)c2ccccc21,12.4%
15,COc1ccc(CC(=O)Nc2nnc(C3CC(=O)N(c4ccc(Cl)cc4)C3)o2)cc1 (configuration not stated),22.1%
16,CC1CC(=O)N(c2ccc(NC3CCCC(C)C3C)c([N+](=O)[O-])c2)C1=O (configuration not stated),51% (active)
17,Cc1ccc(NC(=O)CN2C(=O)C(c3ccc(Cl)cc3)=NC2(C)C)cc1,-11.7%
18,O=C(Cc1ccccc1)Nc1ccc(C(=O)Nc2ccc(Cl)cc2Cl)cc1,-3.3%
19,N#C/C(=C\c1ccc(F)cc1)c1nc(-c2ccc([N+](=O)[O-])cc2)cs1,1.8%
20,CC(=O)N1CCc2cc(N3CC(C(=O)Nc4ccc(C)cc4F)CC3=O)ccc21 (configuration not stated),-5.06%
21,O=C(CSc1nc2ccsc2c(=O)n1Cc1ccccc1F)NC1CCCC1,-3%

row,SMILES,inhibition
1,COc1ccc(C)cc1NC(=O)C1CN(C(=O)c2ccncc2)CC12CCCCC2 (configuration not stated),41.7%
2,COc1cccc(CNC(=O)CC2CCN(S(=O)(=O)c3ccc(Cl)s3)CC2)c1,-9.77%
3,CCCc1cc(C2CCCN2Cc2cn[nH]c2-c2cccc(OC)c2)no1 (configuration not stated),-7.21%
4,CNC(=O)N1CCCC(c2cccc(C(=O)NCc3ccccc3C(F)(F)F)c2)C1 (configuration not stated),-2.02%
5,CCOc1ccc2c(=O)c(Oc3ccccc3)coc2c1,-2.3%
6,O=C(c1ccc(F)c(F)c1)N1CCc2[nH]cnc2C1c1ccccc1 (configuration not stated),17.4%
7,O=C(COc1ccc(Cl)cc1Cl)NCCSc1c[nH]c2ccccc12,61% (active)
8,CC(=O)Nc1nonc1N1C(=N)S/C(=C\c2ccc(-c3cccc(F)c3)o2)C1=O,57% (active)
9,Cn1cc(C(NS(=O)(=O)c2ccc(Cl)cc2)C(Cl)(Cl)Cl)c2ccccc21 (configuration not stated),77% (active)
10,COc1ccc(C2CC(c3ccc(Cl)cc3Cl)Nc3nc(N)nn32)cc1OC (configuration not stated),70.9% (active)
11,O=C(c1ccsc1)N1CCCC2(C1)Nc1ccccc1NC2=NC1CCCC1 (configuration not stated),4.96%
12,O=C1CS/C(=C(\C(Cl)=C(Cl)Cl)[N+](=O)[O-])N1c1ccc(Cl)cc1,33%
13,CC(=O)c1ccc(NC(=O)c2ccc(CN(c3ccc(C)c(C)c3)S(C)(=O)=O)cc2)cc1,3.8%
14,COc1ccc(N2CC(c3nnc(NC(=O)Cc4ccc(C)cc4)o3)CC2=O)cc1 (configuration not stated),2.93%
15,CNC(=O)C1CCN(Cc2cc3ccccc3n2Cc2ccc(F)cc2)CC1,85.1% (active)
16,CC(=O)c1ccc(OCC(O)CN2CCN(c3ccccc3)CC2)cc1 (configuration not stated),9.71%
17,CN(C)c1ncccc1NC(=O)c1cccc(C#N)c1,0%
18,COc1ccc(C)cc1NC(=O)N1CC2CC(NC(=O)c3cccs3)C1C2 (configuration not stated),3.7%
19,Cc1[nH]c(=O)[nH]c(=O)c1S(=O)(=O)NC1=NCCS1,3%
20,CCCN1CCN(C(=O)c2cccc(C3CCCN(C(=O)NCC)C3)c2)CC1 (configuration not stated),10.7%
21,Cc1cccc(-c2nc(C3CCN(C(=O)Cc4ccccc4Br)CC3)no2)c1,-7.4%

row,SMILES,inhibition
1,Cc1cc([N+](=O)[O-])nn1CCCC(=O)Nc1cc(Cl)ccc1O,2%
2,COc1ccc(-c2csc(Nc3ccc(O)cc3)n2)cc1,61.1% (active)
3,COc1ccc2nc(NCCn3cccn3)sc2c1,-1.7%
4,O=S(=O)(c1cccs1)N(c1ccccc1)C(F)F,-18.8%
5,COc1cccc(CN2COc3ccc4c(c3C2)OC(=Cc2ccc(OC)c(OC)c2OC)C4=O)c1,35.7%
6,COc1ccc(C(=O)N2CCN(c3ccc(Cl)cc3[N+](=O)[O-])CC2)cc1Br,14.9%
7,O=C(c1ccc(Cl)cc1)N(Cc1cc(-c2ccccc2)on1)C1CC1,-12.1%
8,Cc1ccc2c(c1)-c1c(ssc1=Nc1ccc(Cl)cc1Cl)C(C)(C)N2,73.7% (active)
9,Cc1ccc(C(=O)N2CCc3sc(C(=O)NCc4ccco4)cc3C2)cc1,13.6%
10,Cc1ccc2[nH]cc(CCN3CC(C(=O)N4CCN(c5ccccc5)CC4)CC3=O)c2c1 (configuration not stated),45.4%
11,CCOc1ccccc1C(=O)Nc1c2c(nn1-c1cccc(Cl)c1)CSC2,0%
12,CC(=O)N(C)CC(=O)N1N=C(c2ccccc2Cl)CC1c1ccccc1Cl (configuration not stated),56.2% (active)
13,COc1ccc(-c2c(C)c3ccc(O)c(CN4CCCC4)c3oc2=O)cc1OC,2.3%
14,CC(NC(=O)COc1ncccn1)c1ccccc1 (configuration not stated),-13.9%
15,COc1ccc(C)cc1NC(=O)N1CCC2(CC1)Nc1cc(F)ccc1-n1cccc12,54% (active)
16,CC(C)Oc1ccc(C(=O)N2CCN(Cc3nc(-c4ccco4)cs3)CC2)cc1,9.1%
17,O=C(Nc1ccccc1F)C1CC(=O)N(CCc2c[nH]c3ccc(F)cc23)C1 (configuration not stated),9.18%
18,O=C(Nc1nnc(SCc2ccc(C(F)(F)F)cc2)s1)c1cccs1,-13.3%
19,O=c1[nH]c(CSCCO)nc2c1C1(CCCCC1)Cc1ccccc1-2,16.8%
20,Cc1cc(C(=O)NCCCn2ccnc2)ccc1[N+](=O)[O-],-2.3%
